# Calls of active or inactive are those of the source. The calls were made as follows: active = hit-call score of the fitted dose curve at least 0.9, where 1 is the maximum; inconclusive = response in the unintended direction; inactive = score below 0.9.
# Target: PGR (gene 5241) (UniProt P06401)
# Test: TOX21_PR_BLA_Followup_Antagonist_ratio: Tox21 HEK293 Progesterone Receptor (PR) Antagonism Beta-lactamase Follow-Up Assay, Ratio (AID 2283934)
# Procedure: TOX21_PR_BLA_Followup is a secondary assay for specificity for the TOX21_PR_BLA_Agonist assay. To differentiate true PR agonists from cytotoxic substances, this follow up assay is multiplexed with a cell viability assay. The compounds were also tested for auto fluorescence that may interfere with the biological target readout resulting in potential false positives and/or negatives. To identify the compounds that stimulate PR signaling, a PR-UAS-bla GripTite cell line i.e. PR-UAS-bla HEK293T (Invitrogen, Carlsbad, CA, USA) containing a beta-lactamase reporter gene under the control of an UAS response element was used to screen Tox21 10K compound library. The cytotoxicity of the Tox21 compound library against the PR-bla cell line was tested in parallel by measuring the cell viability using CellTiter-Glo assay in the same wells. TOX21_PR_BLA_Followup_Antagonist_ratio is an assay readout measuring reporter gene via receptor activity and designed using inducible reporter (beta lactamase induction) detected with GAL4 b-lactamase reporter gene. The signal is derived from the ratio of cleaved (ch2) to uncleaved (ch1) reporter gene substrate used as the measure of target activity.Data from the assay component TOX21_PR_BLA_Followup_Antagonist_ratio was analyzed into 1 assay endpoint. This assay endpoint, TOX21_PR_BLA_Followup_Antagonist_ratio, was analyzed in the positive analysis fitting direction relative to DMSO as the negative control and baseline of activity. Using a type of inducible reporter, measures of receptor for gain-of-signal activity can be used to understand the reporter gene at the pathway-level as they relate to the gene NR3C3. Furthermore, this assay endpoint can be referred to as a primary readout, because this assay has produced multiple assay endpoints where this ratio serves a reporter gene function to understand target activity. To generalize the intended target to other relatable targets, this assay endpoint is annotated to the nuclear receptor intended target family, where the subfamily is steroidal.
# Assay Protocol: PR-UAS-bla HEK293T cells were dispensed at 3,000 cells/4 uL of assay medium containing 2% charcoal stripped FBS per well into black wall/clear-bottom 1536-well plates using a Multidrop Combi (ThermoFisher Scientific, Waltham, MA) dispenser. After the assay plates were incubated at a 37C and 5% CO2 for 6 hr, 23 nL of compounds dissolved in DMSO, positive controls or DMSO only was transferred to the assay plate by a Pintool station (Kalypsys, San Diego, CA), followed by addition of 1 uL (1nM as final concentration) of Promegestone (R5020) in assay medium using a BioRAPTR FRD (Flying Reagent Dispenser, Aurora Discovery, San Diego, CA). The plates were incubated at 37C and 5% CO2 for 16 hr. Then 1 uL of LiveBLAzer B/G FRET substrate was added using a FRD. After the plates were incubated at room temperature for 2 hours, fluorescence intensity was measured by an Envision plate reader (PerkinElmer, Shelton, CT).
# Sequence of PGR (gene 5241) (P06401 whole entry, looked up): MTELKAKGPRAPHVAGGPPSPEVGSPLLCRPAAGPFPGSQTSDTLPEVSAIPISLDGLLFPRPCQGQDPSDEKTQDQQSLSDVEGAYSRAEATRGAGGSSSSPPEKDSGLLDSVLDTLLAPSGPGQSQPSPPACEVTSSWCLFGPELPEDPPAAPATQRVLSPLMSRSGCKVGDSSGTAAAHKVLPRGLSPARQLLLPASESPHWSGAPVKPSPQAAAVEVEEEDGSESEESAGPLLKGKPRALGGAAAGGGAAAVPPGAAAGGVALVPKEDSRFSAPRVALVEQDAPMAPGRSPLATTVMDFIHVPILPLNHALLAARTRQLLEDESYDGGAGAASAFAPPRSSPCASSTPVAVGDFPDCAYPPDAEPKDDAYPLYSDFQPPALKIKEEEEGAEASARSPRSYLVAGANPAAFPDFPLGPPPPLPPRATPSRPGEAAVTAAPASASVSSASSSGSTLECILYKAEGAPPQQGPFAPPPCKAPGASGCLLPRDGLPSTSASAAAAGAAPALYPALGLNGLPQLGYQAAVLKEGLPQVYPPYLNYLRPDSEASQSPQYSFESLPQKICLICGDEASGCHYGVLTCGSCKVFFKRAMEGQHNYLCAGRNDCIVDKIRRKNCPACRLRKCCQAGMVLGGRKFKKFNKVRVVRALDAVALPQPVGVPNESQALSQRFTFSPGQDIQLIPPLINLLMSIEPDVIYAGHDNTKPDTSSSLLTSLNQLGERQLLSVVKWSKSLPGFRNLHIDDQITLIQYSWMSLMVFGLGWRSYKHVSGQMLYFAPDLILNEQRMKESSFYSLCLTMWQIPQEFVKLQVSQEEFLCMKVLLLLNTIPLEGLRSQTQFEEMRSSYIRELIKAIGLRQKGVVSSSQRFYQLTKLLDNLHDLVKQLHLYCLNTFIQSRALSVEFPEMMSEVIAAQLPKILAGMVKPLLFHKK
SMILES,outcome,AC50
CC12CC1(C)C(=O)N(c1cc(Cl)cc(Cl)c1)C2=O (stereo not given),inactive,
O=C1C2(Cl)C3(Cl)C4(Cl)C(Cl)(Cl)C5(Cl)C3(Cl)C1(Cl)C5(Cl)C24Cl (stereo not given),,63 µM (active)
C[C@]12CCC(=O)C[C@@H]1CC[C@@H]1[C@@H]2CC[C@]2(C)[C@@H](O)CC[C@@H]12,inactive,
Oc1ccc(-c2ccccc2)cc1,,29.5 µM (active)
CC(C)C1CCC(Cc2ccc(Cl)cc2)C1(O)Cn1cncn1 (stereo not given),,15.8 µM (active)
C[C@]12CC[C@H](O)CC1=CC[C@@H]1[C@@H]2CC[C@]2(C)C(=O)CC[C@@H]12,,16.1 µM (active)
CC1(C)CCC(Cc2ccc(Cl)cc2)C1(O)Cn1cncn1 (stereo not given),,16.8 µM (active)
C[C@H]1CCCC(=O)CCC/C=C/c2cc(O)cc(O)c2C(=O)O1,,14.4 µM (active)
Nc1ccc(-c2ccc(N)c(Cl)c2)cc1Cl,,5.01 µM (active)
Clc1ccc(C2(Cn3cncn3)CC(Br)CO2)c(Cl)c1 (stereo not given),,37.7 µM (active)

# — PubChem BioAssay (EPA / NIEHS)
